These results are taken from PubChem BioAssay (NCI).

What all share (experiment): NCI-60 one-dose screen, 48 h (100 = growth as untreated, 0 = no growth, -100 = all killed)
Assay [1] relates to HT29 colon. The conditions noted are these: 10 µM.
Assay [2] deals with SNB-75 CNS. Particulars: 10 µM.
The subject of assay [3] is SNB-19 CNS. Particulars: 10 µM.
Assay [4] concerns U251 CNS. The conditions noted are these: 10 µM.
Assay [5] concerns SK-MEL-5 melanoma. Particulars: 10 µM.
Assay [6] deals with UACC-62 melanoma. Particulars: 10 µM unless noted.
Assay [7] relates to LOX IMVI melanoma. Particulars: 10 µM.
Assay [8] has as its system SK-MEL-28 melanoma. Particulars: 10 µM.
Assay [9] has as its system SK-MEL-2 melanoma. Particulars: 10 µM.
The subject of assay [10] is SN12C renal. The conditions noted are these: 10 µM.
Assay [11] concerns UO-31 renal. Particulars: 10 µM.
In assay [12] the test system is TK-10 renal. The conditions noted are these: 10 µM unless noted.
Assay [13] concerns ACHN renal. The conditions noted are these: 10 µM.
Assay [14] relates to CAKI-1 renal. Particulars: 10 µM.
Assay [15] has as its system A498 renal. Particulars: 10 µM.
Assay [16] has as its system CCRF-CEM leukemia. The conditions noted are these: 10 µM.
Assay [17] relates to MOLT-4 leukemia. Particulars: 10 µM.
Assay [18] deals with HCT-15 colon. Particulars: 10 µM.
Assay [19] concerns PC-3 prostate. The conditions noted are these: 10 µM.
The subject of assay [20] is EKVX NSCLC. The conditions noted are these: 10 µM.

This is part of a sample that, as a whole, favours compounds with a hit. Of some 83,000 tested, about 20% had one in any assay.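 Testing used 96-well plates and a 48-hour single-concentration exposure. Example: -40 means 40% of the starting cells died.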 Unmarked numbers belong to inactive results. The source made the active and inactive calls. How the source made its calls: active means growth percent below 10; inactive means the rest.

On to `CC(C)CCCC(=O)O`, for which the growth was 104% in assay [1]; 95.4% in [2]; 101% in [3]; 103% in assay [4]; 97.2% in [5]; 107% in [6]. Also, the growth in assay [7] is 105%; in [8], 99%; in assay [9], 102%; in assay [10] it was 106%; in [11], 95.4%; in assay [12], 105%. Besides, the growth is 104% in [13]; 105% in assay [14]; 86.8% in [15]; 101% in assay [16]; 119% in assay [17].

For the compound `N=c1c(C(=O)OCc2ccccc2)ncc(CCl)n1O`, the growth in [18] is 99.7%; in [2] it was 83.6%; in assay [3], 95.6%; in [4], 71.4%; in [19], 95.9%; in assay [5], 96.9%. In addition, the growth in assay [6] is 91.1%; in assay [7], 42.2%; in assay [8], 98.1%; in assay [20], 101%; in assay [10] it was 88.6%; in [11] it was 83.5%. For the same compound, the growth in assay [12] was 106%; in [13] it was 94.6%; in assay [14], 92.2%; in assay [15] it was 103%; in assay [16], 94%; in [17], 97.8%.

Turning to `CCCC(=O)Nc1ccc2c(c1)CN1C(=O)c3ccccc3C1=N2`, the growth in assay [18] is 98.3%; in assay [2], 104%; in assay [3], 110%; in assay [4] it was 98.6%; in assay [5], 98.5%; in assay [6], 100%. In addition, the growth was 105% in [7]; 111% in [8]; 100% in assay [9]; 108% in [20]; 100% in assay [10]; 86.1% in [11]. Further, the growth in [12] was 96.4%; in [13], 111%; in [14] it was 97.2%; in assay [15] it was 88.5%; in assay [16] it was 99.6%; in [17], 98.4%.

Regarding `COC1=CC(=O)c2nc(Cl)ccc2C1=O`, the growth in assay [18] was 100%; in [2], 48.6%; in [3] it was 113%; in assay [4], -42.5% (active); in [19] it was 21.7%; in [6] it was 17.4%. The growth in assay [7] is -95.7% (active); in [8], 111%; in [20], 74%; in assay [10], -69.5% (active); in assay [11], 23.5%; in assay [12], 84.2%. Further, the growth in assay [13] is 42.6%; in assay [14], 91.6%; in assay [15], 108%; in assay [16], 1.69% (active); in [17] it was -27.4% (active).

For the compound `CCOC(=O)c1cc(/C=C/c2cccc(Cl)c2)on1`, the growth was 64.8% in assay [18]; 78.8% in [1]; 87.5% in [4]; 85.1% in assay [19]; 96.9% in assay [5]; 78.8% in assay [6]. Also, the growth in assay [8] is 104%; in assay [9], 113%; in assay [20], 75.4%; in [10] it was 86.2%; in assay [12], 111%; in assay [13], 90.9%. For the same compound, the growth is 91.3% in assay [14], 110% in [15], 67% in [16] and 99.9% in [17].

Regarding `COc1cc(OC)c2ccc(=O)oc2c1`, the growth in assay [18] was 96.4%; in [2] it was 85.3%; in assay [3] it was 99%; in [4] it was 98.8%; in [19], 100%; in assay [5] it was 107%. Besides, the growth in [6] was 95.5%; in assay [7] it was 96.6%; in assay [8], 115%; in assay [9], 104%; in [20], 95.2%; in assay [10], 97%. The growth in assay [11] was 94.9%; in assay [12] it was 101%; in assay [13], 104%; in [14], 113%; in assay [15], 101%; in [16], 106%. Also, the growth in [17] is 115%.

In the case of `O=[N+]([O-])c1ccc(/C=C/C=C/c2ccccc2)c(Cl)c1`, the growth was 90.3% in assay [1]; 94.2% in [2]; 99.7% in assay [3]; 92% in [4]; 101% in assay [5]; 96.6% in assay [6]. In addition, the growth in [7] was 98%; in assay [8], 106%; in assay [9] it was 94.3%; in assay [10], 98.3%; in assay [11], 92.8%; in assay [12] it was 121%. For the same compound, the growth in assay [13] is 100%; in assay [14] it was 95%; in assay [15] it was 88.9%; in assay [16], 90.7%; in assay [17], 86.4%.

As to `COc1cccc(Sc2ccc([N+](=O)[O-])c3no[n+]([O-])c23)c1`, the growth in assay [1] was 30.2%; in assay [2], 31.8%; in assay [3], 83.3%; in assay [19], 59.4%; in [5], 88.9%; in [6] it was 53.2%. Moreover, the growth was 28.9% in assay [7]; 55% in assay [8]; 86.2% in assay [9]; 91.9% in assay [20]; 74.4% in assay [10]; -21.5% (active) in assay [11]. Also, the growth in assay [12] is 60.3%; in assay [13], 9.88% (active); in assay [14], 64.8%; in assay [15], 98%; in assay [16], -19.5% (active); in assay [17], 0.692% (active).

With `CC(=O)OCC1OC(OC2=C(CC=C(C)C)C(=O)c3ccccc3C2=O)C(OC(C)=O)C(OC(C)=O)C1OC(C)=O` (stereo unspecified), the growth in [18] is 12.2%; in assay [3], 61.2%; in assay [4], 8.23% (active); in assay [5], 4.66% (active); in [6], -23.8% (active); in assay [8], 30.3%. Further, the growth in assay [9] was 58.7%; in [20], 15.6%; in assay [10] it was 52%; in assay [11], 38.6%; in assay [12], 87.4%; in assay [13], 12.8%. Moreover, the growth is 68.5% in assay [14], 22.6% in [15], -25.8% (active) in [16] and -26.7% (active) in [17].
